Assay outcomes as filed in PubChem.
HT1080NT lethal = qHTS for induction of synthetic lethality in tumor cells producing 2HG: qHTS for the HT-1080-NT fibrosarcoma cell line. HT-1080-NT fibrosarcoma viability, CellTiter-Glo ATP luminescence, 48 h. hit rate 1.6% among 360,000. Potency, µM (doses to about 46.1 µM), inactives show top-dose activity, negative = less viability, hits mostly cytotoxic;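 note: NT is the 2HG producing partner of a matched IDH1 knockdown line; potency is the fitted concentration of half-maximal effect; 0% = DMSO-treated cells and -100% = media-only wells without cells; nearly all actives have a fitted effect of over 55% in size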
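HT-1080-NT fibrosarcoma cells (2HG-overproducing), 750 cells/well in RPMI with 5% FBS, dosed after 2 h and incubated 48 h at 37C. CellTiter-Glo luminescence normalized to DMSO and no-cell wells; concentration-response curves fitted and classed.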
DT40 TDP1 no CPT = qHTS for Inhibitors of human tyrosyl-DNA phosphodiesterase 1 (TDP1): qHTS in cells in absence of CPT. Potency, µM (top dose mostly 46.2 µM), inactives show at the highest dose activity change, negative = growth inhibition, hits mostly inhibitors. DT40 Tdp1-/- hTDP1 cells, no CPT, ATP luminescence, 48 h. hit rate 15% among 420,000. AID 686978, 2013; note: potency is the fitted concentration of half-maximal effect; nearly all actives have a fitted effect of over 55% in size
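Chicken DT40 Tdp1-/- cells stably complemented with human TDP1 were seeded at 400 cells/well with DMSO in place of 20 nM camptothecin. After compound pinning, cells grew at least 48 hr at 37 °C; viability read by CellTiter-Glo luminescence.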
IL-1B inflam inh = qHTS for Inhibitors of Inflammasome Signaling: IL-1-beta AlphaLISA Primary Screen | activity change, % at 57.5 µM | THP-1 LPS/ATP IL-1B secretion, AlphaLISA, 16 h; hits give low values | AID 743279, 2014 | hit rate 4.7% among 360,000; in the data active = activity change below about -50%; inconclusive = mostly about -30% to -49%
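Secreted IL-1B measured by AlphaLISA bead assay after 16 h compound exposure of THP-1 cells; compounds (final up to 57.5 uM) added 1 h before LPS (250 ng/mL) and ATP (1.25 mM) stimulation; lower signal means less secretion.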
HT1080 IDH1KD tx = qHTS for induction of synthetic lethality in tumor cells producing 2HG: qHTS for the HT-1080-IDH1KD cell line; Potency, µM (top dose mostly 46.1 µM), inactives show at the highest dose activity, negative = toxicity, hits mostly cytotoxic; HT-1080 IDH1 knockdown viability, ATP luminescence, 48 h; hit rate 2% among 360,000; AID 686971, 2013;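 note: potency is the fitted concentration of half-maximal effect; 0% = DMSO wells and -100% = cell-free medium wells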
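Cytotoxicity counter-line: IDH1KD HT-1080, 48 h, CellTiter-Glo. Curves classed by r2, magnitude and activity.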
TDP1 cell CPT = qHTS for Inhibitors of human tyrosyl-DNA phosphodiesterase 1 (TDP1): qHTS in cells in presence of CPT; chicken DT40 Tdp1-/-;hTDP1 cells + 20 nM CPT, ATP luminescence, 48 h; Potency, µM (highest dose often 46.2 µM), for the others: top-dose activity change, negative = growth inhibition, actives largely listed as inhibitors; hit rate 12% among 420,000; AID 686979, 2013; note: potency is the fitted concentration of half-maximal effect; nearly all actives have a fitted effect of over 55% in size
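Chicken DT40 Tdp1-/- cells complemented with human TDP1, 400 cells/well, exposed to compounds plus 20 nM camptothecin for at least 48 h at 37 C; viability read as ATP content by CellTiter-Glo luminescence.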
ELG1 DNA repair = qHTS screen for small molecules that inhibit ELG1-dependent DNA repair in human embryonic kidney (HEK293T) cells expressing luciferase-tagged ELG1; AID 504467, 2011; Potency, µM (series often up to 46.1 µM), without a hit: top-dose activity change, negative = inhibition, hits mostly inhibitors; HEK293T ELG1-luciferase reporter, luminescence, 16 h; DNA damage induced by 5-fluorouridine; hit rate 2.3% among 330,000; note: potency is the fitted concentration of half-maximal effect; nearly all actives have a fitted effect of over 55% in size
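Reporter activity after DNA damage by 5-fluorouridine is monitored. Compound-treated cells incubate 16 hr at 37 °C, then ONE-Glo is added for 30 min before luminescence reading.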
Numbers without * were called inactive; ? = inconclusive; . = not tested or not shown; ! = not active in a repeat; [ ] = another dose, or the depositor's remark. Sampled rows, rich in hits. Any-hit rate of the full collection: about 19%. Unless noted, calls come from the whole dose curve; as a rule, active = well fitted curve in the direction sought with a large enough effect; inconclusive = small, poorly fitted or top-dose-only effect, or another doubt; inactive = no such curve, though single readings can be large; an effect the other way counts as inactive or inconclusive. Unless noted, % is set by controls: 0 for no effect and ±100 for the full control effect.

SMILES | HT1080NT lethal | DT40 TDP1 no CPT | IL-1B inflam inh | HT1080 IDH1KD tx | TDP1 cell CPT | ELG1 DNA repair
O=C(Nc1cccc([N+](=O)[O-])c1)c1ccncc1 | 22% | -20% | 22 | 20% | 0% | -10%
CCc1ccccc1Oc1nc(NCc2ccccc2)nc2ccsc12 | ? | ? | 37 | ? | ? | .
O=C(Nc1ccc(C(=O)OCc2cc(=O)n3nc(C4CC4)sc3n2)cc1)c1cccc(F)c1 | . | ? | . | . | 0% | .
Cc1ccccc1C(=O)Nc1ccccc1C(=O)NCc1ccccc1 | -3% | 18µM* | -12 | -1% | ? | ?
COc1ccc(S(=O)(=O)c2c(O)c3ccc(C(=O)Nc4cccc(F)c4)cc3[nH]c2=O)cc1 | -1% | -3% | -5 | 13% | 6% | 0%
COc1ccc(Cl)cc1Nc1cc(C)nc2ccccc12 | -29% | 15µM* | ? | -27% | ? | .
CCOC(=O)c1c(S(=O)(=O)N2CCC(C(=O)Nc3ccc(C)cn3)CC2)c(C)n(C)c1C | . | 11% | . | . | -4% | .
Cc1c(C#N)c(N=CN(C)C)c(C(=O)c2ccc(Br)cc2)n1-c1ccc(Cl)cc1 | ? | ? | -1 | ? | 11µM* | ?
Cc1nn(C)c(C)c1S(=O)(=O)N1CCCC(C(=O)NC2CCCCCC2)C1 (configuration not stated) | 3% | ? | 31 | 2% | 18µM* | 4%
COc1cccc(CNc2nc3cc(-c4ccc(C)cc4)sc3c(=O)n2C)c1OC | -1% | 18µM* | 85 | ? | 16µM* | .
NNC(=O)CCc1ccc(S(=O)(=O)N2CCOCC2)cc1 | 0% | ? | 3 | 10% | -1% | 4%
CCn1cnc2cc(NS(=O)(=O)c3ccc(OC)c(OC)c3)ccc21 | 14% | -28% | 10 | 3% | ? | -15%
O=C(NC12CC3CC(CC(C3)C1)C2)c1c(Cl)cccc1Cl | 3% | 0% | 10 | 0% | -10% | 7%
Cc1ccccc1-c1nccc(NCc2cccnc2)n1 | . | -26% | . | . | -15% | .
Cc1ccc(N=Nc2ccc3ccccc3c2O)cc1 | ? | ? | -12 | -14% | ? | ?
O=C1NC(=S)N/C1=C\c1ccc(Oc2ccc(C(F)(F)F)cc2[N+](=O)[O-])c(Cl)c1 | 8% | 0% | -5 | 10% | 2% | -8%
CCOC(=O)c1nnn(-c2ccc([N+](=O)[O-])cc2[N+](=O)[O-])c1C | ? | 12µM* | ? | ? | 12µM* | -7%
NC(=S)N/N=C/c1c(O)ccc2ccccc12 | -20% | ? | 25 | -1% | 12µM* | 13µM*
COc1ccc2c(=O)c(C(=O)NCc3ccccc3)c[nH]c2c1 | -24% | ? | -1 | -29% | -24% | -9%
O=C(NCC1COc2ccccc2O1)C1CCN(S(=O)(=O)c2ccc(Cl)cc2)CC1 (configuration not stated) | 1% | ? | -7 | 0% | ? | ?
CCOc1ccc(-n2nc3ccc(NC(=O)c4ccc(-c5cccc(Cl)c5)o4)cc3n2)cc1 | . | -13% | . | . | 0% | .
COc1ccc(CC(=O)OC(C)C(=O)NCc2ccc3c(c2)OCO3)cc1OC (configuration not stated) | 6% | 0% | -14 | 1% | 2% | 1%
CC(/C=N/Nc1nc2ccccc2[nH]1)=C\c1ccccc1 | ? | ? | -4 | ? | 15µM* | ?
C=CC[n+]1c(-c2ccc(C)cc2)csc1Nc1ccc(NC(C)=O)cc1 | -17% | ? | -21 | ? | ? | ?
O=c1c2ccccc2oc2ccccc12 | . | -14% | . | . | -5% | .
SMILES | HT1080NT lethal | DT40 TDP1 no CPT | IL-1B inflam inh | HT1080 IDH1KD tx | TDP1 cell CPT | ELG1 DNA repair
COc1cccc(/C=N/NC(=O)Cn2cnc3c2c(=O)n(C)c(=O)n3C)c1 | 17% | ? | 17 | 7% | 29µM* | -13%
O=C(c1ccco1)N1CCN(C(=O)c2ccc(-c3cccc(C(F)(F)F)c3)o2)CC1 | -29% | 21µM* | -70* | -22% | ? | ?
Cc1nc2sccn2c(=O)c1S(=O)(=O)N1CCN(c2ccccc2)CC1 | 14% | -13% | 6 | 12% | -9% | -1%
O=C(Nc1c[nH]c(=O)[nH]c1=O)c1ccccc1Cl | 7% | 6% | 11 | 8% | -2% | 0%
CN1CCC(C(=O)N2CCCC(C(=O)c3ccc4c5c(cccc35)CC4)C2)CC1 (configuration not stated) | -18% | 18µM* | -12 | -22% | ? | 5%
CC(CCN1C(Nc2ccccc2)=NC[C@@H]1C)c1ccccc1 (some centres not stated) | 6% | 12µM* | -5 | 13% | 23µM* | -17%
CC1CC(Nc2ccccc2)c2ccccc2N1C(=O)c1ccccc1F (configuration not stated) | 2% | 1µM* | 44 | -7% | 1.8µM* | -12%
COc1ccc(-c2ccc(CCC(=O)O)o2)cc1 | ? | ? | ? | ? | 21µM* | ?
O=c1cc(CO)oc(CN2CCN(c3cccc(C(F)(F)F)c3)CC2)c1O | -20% | ? | 6 | -15% | ? | ?
CCCc1ccc(C(C)NC(=O)c2cnccn2)cc1 (configuration not stated) | 4% | 23µM* | 20 | -2% | ? | -3%
Cc1nc2ccccc2c2oc(C(=O)N3CCc4ccccc4C3)cc12 | 1% | 16µM* | -1 | 0% | 23µM* | 26µM*
CCN(CC)S(=O)(=O)c1ccc(NC(=O)NCc2noc3ccc(C)cc23)cc1 | . | 23µM* | . | . | 21µM* | .
CCn1c(C(=O)NCCc2ccc(OC)c(OC)c2)cc2sc(Cl)cc21 | . | 12µM* | . | . | 18µM* | .
CC(NC(=O)c1cc(S(=O)(=O)N(C)C)ccc1Cl)C1CC2CCC1C2 (configuration not stated) | 0% | 9.2µM* | 21 | -7% | 16µM* | -22%
CCOc1ccc(S(=O)(=O)n2cnc3cc(C)c(C)cc32)cc1 | ? | 8.2µM* | -19 | ? | ? | -21%
